These results are taken from PubChem BioAssay (NCI).

What all share (assay): NCI-60 one-dose screen, 48 h (100 = growth as untreated, 0 = no growth, -100 = all killed)
Common to all, as to conditions: 10 µM unless noted

In assay [1] the test system is SR leukemia.
For assay [2], the system named is RPMI-8226 leukemia.
Assay [3] has as its system OVCAR-8 ovarian.
The subject of assay [4] is OVCAR-5 ovarian.
The subject of assay [5] is OVCAR-4 ovarian.
For assay [6], the system named is SK-OV-3 ovarian.
The subject of assay [7] is IGROV1 ovarian.
The subject of assay [8] is OVCAR-3 ovarian.
For assay [9], the system named is HS 578T breast.
The subject of assay [10] is NCI/ADR-RES ovarian.
Assay [11] deals with T-47D breast.
Assay [12] has as its system BT-549 breast.
The subject of assay [13] is MDA-MB-435 melanoma.
In assay [14] the test system is SW-620 colon.
The subject of assay [15] is MCF7 breast.
Assay [16] concerns HCT-116 colon.
For assay [17], the system named is HCC-2998 colon.
Assay [18] concerns KM12 colon.

Compounds without any hit were thinned out: in the full panel of roughly 83,000, 20% have a hit.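 Treatment: one concentration, 48 hours, 96-well format. Scoring: percent growth, with anything below 10 considered active.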 Values without a mark were called inactive. Calls of active or inactive are those of the source.

In the case of `CC(O)CN(CCO)CCN(CCO)CC(C)O` (configuration not stated), the growth in assay [1] is 89.2%; in [2] it was 102%; in assay [3], 106%; in assay [4] it was 99.7%; in assay [5], 109%; in assay [6] it was 114%. Also, the growth is 115% in assay [7]; 112% in assay [8]; 108% in assay [9]; 112% in assay [10]; 100% in assay [11]; 105% in [12]. In addition, the growth in assay [13] was 106%; in [14], 105%; in [15], 94.5%; in assay [16], 104%; in assay [17], 109%; in assay [18] it was 108%.

As to `CC(=O)Nc1nc(C)c(C(=O)N/N=C/c2cccs2)s1`, the growth in [1] was 81.4%; in assay [2], 61.9%; in [3] it was 112%; in assay [4] it was 99%; in [5], 112%; in assay [6] it was 87.7%. Moreover, the growth in assay [7] is -4.95% (active); in [8], 121%; in [9] it was 85.5%; in assay [10] it was 99.2%; in assay [11], 67.8%; in assay [12] it was 120%. For the same compound, the growth in assay [13] is 111%; in [14], 94.2%; in assay [15], 75.7%; in [17] it was 114%; in assay [18], 116%.

For `CCCCCCC(C(=O)OCC)(C(=O)OCC)C1CCCCCC1`, the growth in assay [1] was 101%; in assay [2], 113%; in assay [3], 107%; in assay [4], 102%; in assay [5], 101%; in assay [6], 95.7%. For the same compound, the growth in assay [7] was 102%; in assay [8] it was 117%; in [9], 105%; in assay [10], 106%; in [11], 91.9%; in [12] it was 104%. For the same compound, the growth is 103% in assay [13]; 99.1% in assay [14]; 96.3% in [15]; 99% in assay [16]; 100% in [17]; 105% in assay [18].

On to `CC(=O)Nc1ccc(CC#N)cc1Br`, for which the growth in [1] is 112%; in assay [2] it was 109%; in assay [3], 110%; in assay [4], 109%; in assay [5], 98.2%; in assay [6], 104%. Also, the growth in [7] was 110%; in assay [8] it was 108%; in assay [9] it was 89.9%; in [10], 116%; in assay [11], 94.4%; in assay [12] it was 109%. Further, the growth in [13] was 104%; in assay [14], 99.3%; in assay [15], 96.7%; in assay [16], 96.8%; in assay [18] it was 107%.

In the case of `COc1ccc(Cn2cc3c(c2)-c2oncc2CC3)cc1OC`, the growth in assay [1] was 16.8%; in assay [2] it was 35.1%; in assay [3] it was 24.5%; in assay [4] it was 40.3%; in [5] it was 43.4%; in [6] it was -12.4% (active). The growth in [7] is 17.6%; in [8] it was -27.4% (active); in [9], 2.04% (active); in [10], 1.63% (active); in [11], 47.5%; in assay [12], 59.4%. The growth in assay [13] is -46.2% (active); in [14] it was 21.9%; in [15], 7.49% (active); in assay [16], 4.37% (active); in assay [18], 5.46% (active).

With `Cc1nnc(-c2cc3c(ccc4ccccc43)oc2=O)c2cn(-c3ccc(Cl)cc3)nc12`, the growth in assay [1] is 80.4%; in assay [2], 75%; in [3] it was 96.3%; in [4] it was 108%; in [5], 83.8%; in [6] it was 91.7%. In addition, the growth in assay [7] was 87%; in [8], 89.8%; in [9], 93.8%; in assay [10] it was 96.3%; in assay [11] it was 76.2%; in assay [12], 105%. The growth is 107% in [13]; 99.3% in assay [14]; 80.1% in assay [15]; 85.6% in assay [16]; 94.4% in assay [18].

Turning to `O=S(=O)(Cc1cccc2c(CS(=O)(=O)c3ccc(Cl)cc3)cccc12)c1ccc(Cl)cc1`, the growth in assay [1] was 94.7%; in assay [2], 96.3%; in assay [3] it was 71.1%; in assay [4], 97.3%; in assay [5] it was 100%; in [6] it was 94.7%. For the same compound, the growth in assay [7] is 91.4%; in assay [8], 95.9%; in assay [9] it was 70.8%; in assay [10] it was 90%; in assay [11] it was 100%; in [12], 105%. Moreover, the growth is 77.7% in assay [13]; 88.5% in assay [14]; 85.4% in assay [15]; 95.5% in [16]; 101% in assay [17]; 88.1% in assay [18].

In the case of `CCCCCCCCCC[N+](C)(C)C`, the growth is 20.2% in assay [1]; 1.86% (active) in assay [2]; 18.3% in [3]; 9.16% (active) in [4]; 23% in assay [5]; 56.2% in assay [6]. Further, the growth in assay [7] is -37.8% (active); in assay [8], 5.8% (active); in assay [9] it was 26.5%; in assay [10], 94.4%; in assay [11], 27.3%; in assay [12], 46.7%. For the same compound, the growth is 32.6% in [13]; 19% in [14]; 31.1% in assay [15]; 21.8% in [16]; 22% in assay [17]; -51.2% (active) in assay [18].

Regarding `CCCCCCNC(=O)Oc1ccc(/C(=C(/C)Cc2ccc(OC)cc2)c2ccc(OCCN(C)C)cc2)cc1`, the growth in assay [1] was -22.5% (active); in [2], 28.8%; in assay [3], 69.9%; in assay [4], 90.3%; in assay [5], 76.8%; in assay [6], 83.4%. The growth in assay [7] is 74.4%; in assay [8], 81.3%; in [9], 45.9%; in [10], 78.3%; in assay [11] it was 25.8%; in assay [12], 88.1%. Moreover, the growth is 67.8% in [13]; 35.4% in [14]; 20.4% in [15]; 26.7% in [16]; 56.3% in [18].

`CSc1nc(N)n2nccc2n1`: the growth is 111% in assay [1]; 106% in [2]; 98.5% in [3]; 114% in assay [4]; 103% in [5]; 105% in assay [6]. In addition, the growth in [7] was 105%; in assay [8], 106%; in [9] it was 105%; in assay [10], 105%; in assay [11], 102%; in assay [12] it was 99.6%. In addition, the growth in assay [13] was 98.3%; in assay [14], 97.9%; in [16], 99.2%; in assay [17], 100%; in [18], 114%.

Take `CCCCCCCCCCCCCCCC[n+]1cccc(C#N)c1`: the growth was -8.5% (active) in assay [1]; 45.1% in [2]; 51.6% in assay [3]; 79.7% in [4]; 56.6% in [5]; 100% in assay [6]. Also, the growth in [7] was 69.2%; in [8] it was 35.5%; in assay [9], 96.6%; in assay [10], 96.3%; in assay [11], 49.2%; in assay [12] it was 90.3%. Also, the growth is 73.3% in assay [13]; 35.6% in [14]; 38.5% in assay [15]; 24% in assay [16]; 65.2% in [17]; 44.4% in assay [18].

In the case of `COCC(=O)NNc1[nH]c(-c2ccc(OC)cc2)cc1C#N`, the growth in assay [1] is 102%; in assay [2] it was 101%; in assay [3], 113%; in [4], 98.6%; in assay [5], 127%; in assay [6] it was 112%. Moreover, the growth in assay [7] was 22.4%; in [8], 129%; in assay [9], 104%; in assay [10] it was 106%; in assay [11], 106%; in assay [12], 113%. The growth in [13] is 102%; in assay [14], 114%; in [15], 108%; in assay [16] it was 110%; in assay [17] it was 133%; in [18] it was 104%.

Take `N=C(N)c1ccc(-c2ccc(-c3cc(Cl)cc(Cl)c3)s2)cc1`: the growth in [1] is -16.6% (active); in assay [2], -48.9% (active); in [3] it was -12.5% (active); in [4], -78.3% (active); in assay [5], -66.1% (active); in assay [6] it was -78.6% (active). In addition, the growth in assay [7] was -73.8% (active); in assay [8], -83.4% (active); in assay [9], -46.8% (active); in assay [10] it was -47.4% (active); in [11], -54% (active); in [12], -45.7% (active). Further, the growth in assay [13] is -90.2% (active); in assay [14], -70.9% (active); in assay [15], -72.5% (active); in assay [16], -78.7% (active); in [17], -65.2% (active); in assay [18], -77.4% (active).

On to `CCOc1ccc2nc3ccc(Cl)cc3nc2c1`, for which the growth in assay [1] is -19.9% (active); in [2], 71.5%; in assay [3], 103%; in assay [4], 216%; in assay [5], 82.1%; in assay [6], 104%. Besides, the growth in [7] is -8.97% (active); in [8], 110%; in assay [9], 106%; in assay [10] it was 96.4%; in assay [11], 80.6%; in assay [12] it was 90.7%. Moreover, the growth is 107% in [13]; 91% in assay [14]; 92.3% in assay [15]; 88.1% in assay [16]; 94.5% in assay [18].

Consider `N=c1c2c(=O)n3c(nc2nc2sc4ccc(Cl)cc4n12)-c1ccccc1Sc1ccccc1-3`, for which the growth in assay [1] was 5.86% (active); in [2], 7.72% (active); in assay [3], 19.8%; in assay [4], 48.2%; in assay [5], 0.243% (active); in [6], 19.5%. The growth is 2.34% (active) in assay [7]; 20.9% in [8]; 35.1% in assay [9]; 12.3% in [10]; 1.99% (active) in assay [11]; 1.57% (active) in assay [12]. The growth in [13] was 0.844% (active); in assay [14], 26.1%; in [15] it was 6.98% (active); in [16], 7.35% (active); in assay [17], 6.95% (active); in assay [18], 22.6%.

Regarding `CCC(CCCN1C(=O)c2ccccc2C1=O)Nc1cc(OC)cc2cccnc12` (configuration not stated), the growth in [1] is 73.5%; in [2] it was 102%; in [3], 96.1%; in [4], 89.6%; in [5] it was 39.9%; in [6] it was 107%. Moreover, the growth in assay [7] is -7.61% (active); in [8], 106%; in [9], 84.5%; in assay [10] it was 99.5%; in [11] it was 66.3%; in [12], 92.9%. The growth in assay [13] is 105%; in assay [14] it was 95%; in assay [15], 20.8%; in [16], 105%; in [18], 110%.

Turning to `COC(=O)c1cc(O)c2cc3c(cc2c1-c1cc(OC)c(OC)c(OC)c1)OCO3`, the growth in [1] is 24.3%; in [2] it was 4.51% (active); in assay [3], 45.8%; in [4] it was 45%; in [5], 71.3%; in assay [6] it was 22.2%. Also, the growth was 44% in assay [7]; 8.41% (active) in assay [8]; -2% (active) in [9]; 3.4% (active) in assay [10]; 25.9% in assay [11]; 2.84% (active) in assay [13]. Moreover, the growth in assay [14] was 17.8%; in [15], 21.9%; in [16] it was 20.8%; in assay [17], 52.3%; in assay [18], 25.7%.
